Rows were chosen to be rich in hits. Some 9.4% of all compounds tested hit in one or more screens of this group.
FLuc counter – counter-screen for miR-21 project: firefly luciferase inhibitors or activators; P08659; purified FLuc, Km substrates, luminescence inhibition; Potency, µM (highest dose often 57.5 µM), actives largely listed as inhibitors; 360,000 compounds, 6.9% hits; AID 588342; also: nearly all actives have a fitted effect of over 55% in size
Target sequence (P08659 whole entry, looked up): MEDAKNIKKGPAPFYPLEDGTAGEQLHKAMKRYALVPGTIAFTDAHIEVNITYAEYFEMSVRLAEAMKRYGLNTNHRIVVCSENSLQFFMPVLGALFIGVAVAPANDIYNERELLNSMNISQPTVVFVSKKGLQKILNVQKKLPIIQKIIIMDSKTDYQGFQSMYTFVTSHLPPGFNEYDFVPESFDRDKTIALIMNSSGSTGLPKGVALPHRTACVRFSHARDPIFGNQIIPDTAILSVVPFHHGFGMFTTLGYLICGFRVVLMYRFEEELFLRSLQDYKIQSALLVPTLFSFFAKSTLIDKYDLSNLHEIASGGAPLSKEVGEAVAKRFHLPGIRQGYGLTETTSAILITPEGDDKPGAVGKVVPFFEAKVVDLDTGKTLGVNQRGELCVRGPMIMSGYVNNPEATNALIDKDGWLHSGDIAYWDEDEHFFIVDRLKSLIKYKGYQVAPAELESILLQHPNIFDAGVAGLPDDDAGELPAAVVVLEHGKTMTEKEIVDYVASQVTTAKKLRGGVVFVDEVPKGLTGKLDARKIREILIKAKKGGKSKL
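Purified P. pyralis luciferase, 10 nM final, with Km-level 10 uM D-luciferin and 10 uM ATP in 50 mM Tris acetate pH 7.5, 10 mM Mg acetate, 0.01% Tween-20, 0.05% BSA; 6-point qHTS titration about 60 µM downward; luminescence read.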
Rab9 prom act – activators of Rab9 promoter; Potency, µM (titrated, usually from 9.22 µM), actives largely listed as activators; Huh7 Rab9 promoter-luciferase reporter, luminescence, 24 h; AID 485297; 320,000 compounds, 2.8% hits; also: nearly all actives have a fitted effect of over 60% in size
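Luminescence read-out: Huh7 cells stably expressing Rab9-luciferase, treated 24 h with compound at 37 °C, then lysed with luciferase reagent for 10 min at ambient before reading.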
ELG1 genotoxic – genotoxicity induction in ELG1-luciferase HEK293T cells | HEK293T ELG1-luciferase reporter, luminescence, 16 h | Potency, µM (highest dose often 46 µM), most hits filed as activators | 330,000 compounds, 1.3% hits; also: nearly all actives have a fitted effect of over 60% in size
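Genotoxic stress is detected as increased luminescence from luciferase-tagged ELG1 in HEK293T cells, measured with ONE-Glo after a 16 hr treatment at 37 °C.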
SMN2 splice up – increases expression of the SMN2 splice variant. HEK293 SMN2-luciferase splicing reporter, luminescence, 30-36 h. Potency, µM (titrated, usually from 46.1 µM), most hits filed as activators. 210,000 compounds, 2.8% hits; also: nearly all actives have a fitted effect of over 55% in size
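qHTS luciferase splicing reporter: luminescence rises when SMN2 exon 7 is included in transfected HEK293 cells. Compound exposure lasted 30-36 h at 37C, with 4.5 mM final sodium butyrate as control, followed by a ONE-Glo read.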
NPC1 prom act – activators of NPC1 promoter; 320,000 compounds, 2.4% hits; AID 485313; Huh7 NPC1 promoter luciferase reporter, 24 h; Potency, µM (titrated, usually from 9.22 µM), usual class: activators; also: nearly all actives have a fitted effect of over 60% in size
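Stable NPC1-promoter luciferase Huh7 line; cpd (DMSO) 24 h, 37 °C, 5% CO2; Amplite luciferase reagent 10 min RT; luminescence readout. qHTS format.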
ELG1 repair inh – blocks ELG1-dependent DNA repair in HEK293T cells; 330,000 compounds, 2.3% hits; HEK293T ELG1-luciferase reporter, luminescence, 16 h; DNA damage induced by 5-fluorouridine; AID 504467; Potency, µM (titrated, usually from 46.1 µM), actives largely listed as inhibitors; also: nearly all actives have a fitted effect of over 55% in size
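HEK293T cells expressing luciferase-tagged ELG1 (2,000/well) received 5-Fluorouridine plus compound or DMSO for 16 hr at 37 °C. Luciferase was read by ONE-Glo luminescence after 30 min at room temperature.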
A number is an active result; i = inactive; ? = inconclusive; nt = not tested or not shown; [ ] = another dose, or the depositor's remark. Calls follow the shape of the dose curve; as a rule, active = well fitted curve in the direction sought with a large enough effect; inconclusive = small, poorly fitted or top-dose-only effect, or another doubt; inactive = no such curve, though single readings can be large; an effect the other way counts as inactive or inconclusive.

SMILES | FLuc counter | Rab9 prom act | ELG1 genotoxic | SMN2 splice up | NPC1 prom act | ELG1 repair inh
O=C(NCCSc1ccccc1)c1ccc(Br)cc1 | 1.35µM | 0.562µM | 3.26µM | 6.31µM | 0.794µM | ?
Cc1c(Cl)cccc1NC(=O)c1ncn(-c2ccccc2)n1 | i | nt | nt | i | nt | nt
CC1CCCCC1NC(=S)Nc1ccc(SC(F)F)cc1 (centres undefined) | 21µM | i | i | ? | i | ?
COc1ccccc1OCc1cc(C(=O)N(C)CCC2CCCCO2)no1 (centres undefined) | 12µM | 1.6µM | 10µM | nt | 2.5µM | ?
O=C(Cc1nc(=O)c2ccccc2s1)Nc1ccccc1 | 0.54µM | 0.32µM | ? | 2.5µM | 0.71µM | ?
Cc1[nH]n(-c2nc(-c3cccc([N+](=O)[O-])c3)cs2)c(=O)c1C | 4.78µM | ? | i | 12.6µM | ? | ?
COc1ccc(OC)c(Nc2nc(-c3ccncc3)nc3ccccc23)c1 | i | i | i | nt | i | ?
Cc1c(C(=O)N2CCN(Cc3ccc4c(c3)OCO4)CC2)sc2ncnc(N3CCN(c4ccccc4F)CC3)c12 | ? | i | i | nt | i | 6.5µM
CC(=O)c1cccc(NC(=O)CCCSc2ccccc2)c1 | ? | i | i | nt | i | i
O=C(Nc1ccc(Cl)c(C(F)(F)F)c1)C(Cc1ccccc1)NS(=O)(=O)c1cccc2nsnc12 (centres undefined) | i | nt | nt | i | nt | nt
COc1ccc([C@H]2CC(=O)C=C(c3cccc4c3Oc3ccccc3S4)C2)cc1OC | i | i | i | nt | i | 18.3µM
CCC(C(=O)O)n1nnc(-c2ccc(-c3ccc(OC)cc3)cc2)n1 (centres undefined) | 9.5µM | i | ? | ? | i | ?
O[C@@H](c1cc([C@@]23C[C@H]4CC[C@@H]2C[C@H](C4)C3)nc2c(Cl)cc(Cl)cc12)C1CCCCN1 (some centres undefined) | nt | nt | nt | i[9.22 µM] | nt | nt
CCOC(=O)Cc1c(C)nc2c(-c3cccc(Br)c3)cnn2c1C | i | i | i | i | i | i
CNC(=S)SCCOc1ccccc1 | 15µM | i | i | nt | i | ?
CC(=O)c1ccc(NC(=O)c2cc3nc4c(c(C(F)(F)F)n3n2)CCCC4)cc1 | ? | ? | i | i | i | ?
O=C(N/N=C/c1ccccn1)c1ccc(N/N=C/c2ccccn2)cc1 | 2.39µM | 2.24µM | i | 14.1µM | i | ?
Cc1ccc2cc(CCNC(=O)c3ccco3)c(=O)[nH]c2c1 | 19µM | 2.51µM | i | 10µM | ? | ?
Cc1cc(NC(=O)Cc2ccsc2)ccc1Br | 16.9µM | i | i | nt | i | i
CC(C)(C)c1ccc(OCC(=O)N/N=C/c2ccsc2)cc1 | 11µM | i | i | nt | i | i
Cc1cccc(Cc2c(C)nc3nc(SCc4ccccc4C)nn3c2C)c1 | i | nt | nt | nt | nt | nt
O=C(O)c1cccc(NC(=O)c2cccc(S(=O)(=O)N3CCc4ccccc4C3)c2)c1 | 21µM | i | i | i | i | i
N#Cc1cccc(NC(=O)Nc2cccs2)c1 | 15µM | i | i | i | i | i
COc1cc(/C=C2/SC(=S)N(CC(=O)O)C2=O)ccc1OC(=O)c1ccco1 | 7.6µM | i | i | nt | i | i
Cc1nn(C)c(Cl)c1/C=N/OC(=O)c1ccc(F)cc1 | 17µM | i | i | i | i | i
SMILES | FLuc counter | Rab9 prom act | ELG1 genotoxic | SMN2 splice up | NPC1 prom act | ELG1 repair inh
COc1cccc(/C=N/NC(=O)CCCc2ccc(OC)c(C)c2)c1 | 19µM | i | i | i | i | i
CC(=O)Nc1nc(C)c(-c2csc(Nc3ccc(O)cc3)n2)s1 | ? | i | i | i | i | ?
O=S(=O)(Nc1cc(Sc2ncn[nH]2)c(O)c2ccccc12)c1ccccc1 | 11µM | i | i | i | i | 23µM
O=C(O)c1cc([N+](=O)[O-])ccc1N1CCCCC1 | i | i | i | i | i | i
CCn1nc(C(=O)Nc2nc3ccc(C)cc3s2)c2ccccc2c1=O | i | i | i | i | i | i
COc1cc2c(cc1OC)C(c1cc(OC)c(O)c(OC)c1)CC(=O)N2 (centres undefined) | i | nt | nt | i | nt | nt
NC(=O)C1CCCN(C(=S)Nc2ccccc2)C1 (centres undefined) | i | i | i | i | i | i
N#Cc1sc2nc3c(c(-c4ccco4)c2c1N)CCCC3 | i | i | i | i | i | i
CN1/C(=C\C(=O)c2cncc(Br)c2)C(C)(C)c2ccccc21 | i | i | i | i | i | 16µM
Nc1nc(Nc2ccccc2F)nc(N2CCCC2)c1[N+](=O)[O-] | 17µM | ? | ? | nt | i | ?
CCc1noc(C)c1C(=O)Nc1nc2c(F)cc(F)cc2s1 | 12µM | ? | i | nt | i | ?
Cc1ccn2c(Nc3ccc4c(c3)OCO4)c(-c3ccc(O)cc3)nc2c1 | ? | i | i | i | i | i
CCN(C(=O)C1CCCN(S(=O)(=O)c2c(C)noc2/C=C/N(C)C)C1)c1cccc(C)c1 (centres undefined) | i | nt | nt | i | nt | nt
COc1ccc(NC(=O)/C(Cl)=C(/Cl)S(=O)Cc2ccccc2Cl)cn1 (centres undefined) | ? | i | i | i | i | 15µM
Cc1nn2c(C(F)(F)F)cc(-c3ccc(Cl)cc3)nc2c1C(=O)N1CCOCC1 | i | i | i | i | i | 16µM
O=C(O)Cc1ccc(NC(=O)Nc2ccc(Br)cc2)cc1 | 6.7µM | i | i | nt | i | i
Cc1ccc(-c2csc(N/N=C/C=C/c3ccccc3)n2)cc1 | i | i | i | i | i | i
C=CCNC(=S)N/N=C/c1cn(C)c2ccccc12 | i | i | i | nt | i | ?
CCc1ccc(S(=O)(=O)N2CCN(c3ccc(Cl)c(Cl)c3)CC2)cc1 | i | nt | nt | i | nt | nt
Cc1ccc(C2C=C(c3ccc(F)cc3)Nc3nc(CCCO)nn32)cc1 (centres undefined) | i | nt | nt | i | nt | nt
Cc1ccc(CN2CCN(CC(=O)NCc3ccccc3Cl)C2=O)cc1 | i | nt | nt | i | nt | nt
CCOC(=O)C1=C(C)NC(C)=C(C(=O)OCC)C1C(=O)OCC(=O)NCc1ccccc1 | nt | nt | i | nt | nt | ?
Cc1ccc(-c2cc(C(=O)N3CCOCC3)c3cc(C)ccc3n2)cc1 | 6.7µM | i | i | nt | i | i
COCCCNS(=O)(=O)c1ccc(N2CCCCS2(=O)=O)cc1 | i | nt | nt | nt | nt | nt
CCCCOc1ccc(-c2ncc(C(=O)O)c(C)n2)cc1 | 2.4µM | 0.56µM | i | 14µM | 0.5µM | ?
SMILES | FLuc counter | Rab9 prom act | ELG1 genotoxic | SMN2 splice up | NPC1 prom act | ELG1 repair inh
COc1ccc(-n2c(-c3ccc(Br)cc3)n[nH]c2=S)cc1 | i | i | i | nt | i | i
Cc1ccc(N/C=C/C(=O)c2ccc(C)cc2)cc1 | 0.76µM | 1.6µM | ? | nt | 1.4µM | ?
CC1CCc2nc(N)c(C#N)c(-c3ccncc3)c2C1 (centres undefined) | i | i | i | i | i | i
Cc1c(/C=N/Nc2nc3ccccc3[nH]2)c2ccccc2n1C | 11µM | ? | ? | nt | ? | i
CC(C)(C)c1ccc(C(=O)N/N=C/c2ccccn2)cc1 | 9.53µM | i | ? | nt | i | ?
O=C(CCSc1ccccn1)Nc1ccc(Br)cc1 | 12µM | 3.5µM | ? | 14µM | ? | ?
Cc1ccc(-c2ccc(C(=O)Nc3cccc(F)c3)o2)c2ccccc12 | i | i | i | i | i | ?
COc1ccc(Nc2nc(-c3sc(C)nc3C)cs2)cc1 | 15µM | i | i | nt | i | i
CC1CCCCC1NS(=O)(=O)CCNC(=O)c1ccc2c(c1)OCO2 (centres undefined) | i | i | i | nt | i | i
